Tau fluor cs = counter-screen for tau fibril formation inhibitors. tau K18 P301L Alexa594 fluorescence, heparin fibrillization. Potency, µM (highest dose often 57.7 µM), without a hit: top-dose activity change, negative = decrease. 280,000 tested, 0.93% active. AID 1463; note: nearly all actives have a fitted effect of over 55% in size
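Human K18 P301L tau (15 uM unlabeled plus 0.24 uM Alexa 594-labeled, final) in 100 mM sodium acetate pH 7 was mixed with compound and 20 uM heparin and incubated 6 hr at 37 C.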
KDM4E inh = inhibitors of human JMJD2E histone demethylase; AID 2147; JMJD2E catalytic domain, FDH-coupled NADH fluorescence (FDH is formaldehyde dehydrogenase); B2RXH2; Potency, µM (series often up to 57.1 µM), for the others: at the top dose activity change, negative = inhibition, most hits filed as inhibitors; 230,000 tested, 1.6% active; active = well fitted inhibition curve with a large enough effect, not every such curve was filed as active; inconclusive = small, poorly fitted or top-dose-only effect, or another doubt; inactive = no such curve, though single readings can be large or run the other way;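 note: 0% = wells with enzyme and -100% = buffer wells without enzyme; nearly all actives have a fitted effect of over 50% in size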
Target sequence (B2RXH2 1-337 limits assumed): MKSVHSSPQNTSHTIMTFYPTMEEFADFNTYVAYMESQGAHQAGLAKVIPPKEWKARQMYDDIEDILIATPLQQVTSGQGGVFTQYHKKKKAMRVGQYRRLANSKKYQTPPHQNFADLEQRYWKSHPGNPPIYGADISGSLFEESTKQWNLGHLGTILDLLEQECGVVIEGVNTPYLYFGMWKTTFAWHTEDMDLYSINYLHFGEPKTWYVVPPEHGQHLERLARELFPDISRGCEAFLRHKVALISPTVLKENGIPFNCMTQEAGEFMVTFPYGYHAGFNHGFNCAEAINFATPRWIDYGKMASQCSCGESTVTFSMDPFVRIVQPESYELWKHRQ
TR SRC2 fluor cs = counter-screen for TRb-SRC2 inhibitors: fluorescence interference | TRb/SRC2 Texas Red total fluorescence interference | Potency, µM (top dose mostly 106 µM), inactives show at the top dose fluorescence change, negative = quenching | 280,000 tested, 0.29% active; active = well fitted curve in either direction with a large enough effect; inconclusive = small, poorly fitted or top-dose-only effect
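Human TRβ ligand-binding domain (0.6 uM) and Texas Red SRC2 peptide (20 nM) in Tris buffer with 1 uM T3 and 5% DMSO were incubated with pinned compound for 5 hr at ambient temperature. Total fluorescence was computed as S + 2P (555/632 nm).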
Tau fibril ThT = blocks human tau fibril formation measured by thioflavin T. Potency, µM (doses to about 57.4 µM), without a hit: at the highest dose activity, negative = inhibition, actives largely listed as inhibitors. 270,000 tested, 2.1% active. P10636. recombinant tau K18 P301L (four-repeat tau fragment), heparin-induced fibrillization, ThT fluorescence; note: nearly all actives have a fitted effect of over 55% in size
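Recombinant human tau K18 fragment […] carrying P301L, 15 uM unlabeled plus 0.24 uM Alexa 594-labeled, was fibrillized with 20 uM heparin in 100 mM sodium acetate pH 7 for 6 hr at 37 C; 30 uM ThT fluorescence read after 1 hr.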
TRb-SRC2 inh = inhibitors of human thyroid hormone receptor beta-SRC2 interaction. TRbeta-SRC2 peptide binding, fluorescence polarization; receptor liganded with 1 µM T3. Potency, µM (doses to about 106 µM), without a hit: at the highest dose activity change, negative = inhibition, usual class: inhibitors. 280,000 tested, 0.065% active;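 note: plate controls were bound peptide for no effect and peptide without receptor for full effect; nearly all actives have a fitted effect of over 50% in size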
Target sequence (P10828 whole entry, looked up): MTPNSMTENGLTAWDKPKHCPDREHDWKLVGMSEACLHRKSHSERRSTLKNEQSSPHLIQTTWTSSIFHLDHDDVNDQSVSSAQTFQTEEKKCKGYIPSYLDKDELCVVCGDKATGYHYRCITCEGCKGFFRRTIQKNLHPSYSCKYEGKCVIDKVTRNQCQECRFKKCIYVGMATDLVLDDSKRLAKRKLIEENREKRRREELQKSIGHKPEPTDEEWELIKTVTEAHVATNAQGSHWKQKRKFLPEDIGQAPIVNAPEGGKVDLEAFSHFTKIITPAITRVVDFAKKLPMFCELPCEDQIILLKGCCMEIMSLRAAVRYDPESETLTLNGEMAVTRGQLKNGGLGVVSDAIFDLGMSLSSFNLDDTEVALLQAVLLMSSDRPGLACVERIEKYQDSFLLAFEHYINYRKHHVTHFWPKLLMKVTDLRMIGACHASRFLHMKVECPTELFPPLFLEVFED
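A fluorescence polarization screen tested compounds at multiple concentrations against complex formation between 0.6 uM TRb ligand-binding domain and 20 nM Texas Red SRC2 peptide, with 1 uM T3 present; readout after 5 hr.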
Tau fibril FP = inhibitors of human tau fibril formation; K18 P301L tau heparin fibrillization, Alexa594 FP, 6 h; 280,000 tested, 0.39% active; P10636; Potency, µM (series often up to 57.7 µM), without a hit: at the top dose activity, negative = inhibition, actives largely listed as inhibitors; note: nearly all actives have a fitted effect of over 55% in size
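Read-out: fluorescence polarization of Alexa 594-labeled tau (0.24 uM), 555 nm excitation, 632 nm emission. Mixtures held 15 uM unlabeled K18 P301L, compound and 20 uM heparin, pH 7 acetate buffer, incubated 6 hr at 37 C.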
* marks the source's active call; other numbers are inactive results; ? = inconclusive; / = not tested or not shown; ! = not confirmed by another sample; [ ] = another dose, or the depositor's remark. Shown are actives, neighbours in structure and some others; about 3.5% of the full set was active somewhere. Unless noted, calls come from the whole dose curve; as a rule, active = well fitted curve in the direction sought with a large enough effect; inconclusive = small, poorly fitted or top-dose-only effect, or another doubt; inactive = no such curve, though single readings can be large; an effect the other way counts as inactive or inconclusive. Unless noted, % is set by controls: 0 for no effect and ±100 for the full control effect; potency is the fitted concentration of half-maximal effect.

SMILES	Tau fluor cs	KDM4E inh	TR SRC2 fluor cs	Tau fibril ThT	TRb-SRC2 inh	Tau fibril FP
O=[N+]([O-])c1cc(-c2ccc(C(=S)N3CCOCC3)o2)ccc1Cl	?	3.4%	0.1%	14.1µM*	2.0%	?
COc1cc(/C=C(/C#N)c2ccccc2F)ccc1OCc1ccccc1	-3.3%	-0.7%	0.2%	6.0%	-3.8%	-5.2%
Cc1ccc([N+](=O)[O-])cc1NC(=O)c1cccs1	1.2%	-8.0%	-1.2%	4.6%	-2.7%	2.2%
CC(=O)Nc1cccc(NC(=O)Nc2ccc(C(C)=O)cc2)c1	3.5%	1.0%	-6.5%	7.8%	0.7%	0.8%
O=C(CSc1nc2ccccc2o1)N/N=C/c1ccccc1	-16.3%	10.3%	2.1%	-3.7%	1.4%	-8.8%
COc1ccc(C[C@@](C)(N)C(=O)O)cc1OC	/	11.2µM*	-0.9%[53 µM]	/	5.1%[53 µM]	/
Cc1ccc(NC(=O)Nc2nnc(Cc3ccc([N+](=O)[O-])cc3)s2)cc1C	5.01µM*[quencher]	-6.4%	1.1%	?	-26.2%	?
Cc1ccc2[nH]c(=O)c3cc(C(=O)NCCCN4CCC(C)CC4)sc3c2c1	-8.5%	/	2.9%	-0.1%	-1.4%	-8.1%
Cc1cc(N/C=C/C(=O)c2cccs2)ccc1F	-26.3%	-24.8%	-5.7%	?	-4.3%	-5.0%
CCN1C/C(=C/c2sccc2C)c2nc3ccccc3c(C(=O)O)c2C1	-4.2%	-5.1%	-0.5%	?	-4.4%	10.6%
O=C(CSc1ccc2nnc(-c3ccccn3)n2n1)N1CCN(c2ccccc2)CC1	-0.1%	4.2%	-2.4%	-13.9%	0.7%	4.5%
Cc1ccc(O)c(-c2n[nH]c3c2C(c2ccc(F)cc2)N(Cc2ccco2)C3=O)c1 (stereo unspecified)	14.1µM*[quencher]	/	?	?	-0.9%	4.0%
CCN1C/C(=C/c2cccs2)c2nc3ccccc3c(C(=O)O)c2C1	-17.1%	25.1µM*	-0.8%	?	1.6%	-6.4%
COc1ccc(OCCn2cc(/C=N/NC(=O)c3ccncc3)c3ccccc32)cc1	12.6µM*[quencher]	?	-3.9%	?	-3.2%	15.1%
CS(=O)(=O)CCSc1ncccc1C(=O)NCc1cccs1	-3.3%	8.1%	-2.5%	0.2%	0.5%	-3.8%
CC(OC(=O)CCc1c[nH]c2ccccc12)C(=O)c1ccccc1 (stereo unspecified)	11.2µM*[quencher]	-25.0%	-3.1%	?	-5.6%	4.6%
O=C(N/N=C/c1cn(Cc2ccccc2)c2ccccc12)c1ccncc1	25.1µM*[quencher]	-5.1%	-2.2%	?	-8.2%	14.1%
COc1ccc(C2CN=NC2C(=O)c2ccccc2)cc1 (stereo unspecified)	-9.5%	-4.3%	0.6%	-8.2%	-0.6%	6.6%
Cc1ccccc1OCCCN1C(=O)C(=O)c2cccc(C)c21	-20.8%	-6.8%	-0.7%	22.4µM*	10.2%	-14.5%
O=C(NCCO)Nc1ccc2nc(-c3ccco3)c(-c3ccco3)nc2c1	8.6%	10.8%	-4.8%	5.3%	-7.0%	5.7%
COC(=O)COc1ccc(C2Nc3c(Cl)ccc(C(=O)O)c3C3C=CCC32)cc1 (stereo unspecified)	-28.5%	?	1.0%	?	-5.3%	-17.4%
O=C(COC(=O)c1cc(Cl)nc2ccccc12)c1ccc(Cl)cc1	-2.3%	-6.0%	-7.3%	5.2%	-1.6%	-7.9%
COc1ccc2c(c1)c(C(=O)N/N=C/c1ccc(O)c(O)c1)c(C)n2C	-7.3%	14.1µM*	-4.8%	?	-2.7%	4.6%
CCCCC[C@H](O)/C=C/[C@@H]1[C@@H](CC(=O)CCCCC(=O)O)[C@@H](O)C[C@H]1O	-2.0%	-7.8%	-0.3%	-7.8%	4.8%	-8.2%
NS(=O)(=O)c1cc(C(=O)N=Nc2c(O)[nH]c3ccccc23)ccc1Cl	-29.8%	0.9%	-11.4%	14.1µM*	1.3%	0.6%
SMILES	Tau fluor cs	KDM4E inh	TR SRC2 fluor cs	Tau fibril ThT	TRb-SRC2 inh	Tau fibril FP
O=C(O)COc1ccccc1C(Nc1ccccn1)c1cc(Cl)c2cccnc2c1O (stereo unspecified)	-21.0%	?	0.9%	12.6µM*	-0.5%	?
O=[N+]([O-])c1ccc(COc2ccc(-c3[nH]ncc3-c3ccccc3)c(O)c2)cc1	?	0.1%	9.8%	-6.0%	2.1%	?
C=CCc1ccc(OCCOCCOc2cccc3cccnc23)c(OC)c1	-6.3%	-8.8%	-0.5%	?	3.3%	-6.5%
O=c1nc2s/c(=C\c3ccc(-c4ccccc4[N+](=O)[O-])o3)c(=O)n2nc1-c1ccccc1	?	8.5%	2.0%	7.08µM*	-0.3%	?
N[C@H](C(=O)O)c1cccc(O)c1	-0.8%	22.4µM*	-0.7%	?	10.3%	?
Cc1cccc(OCc2ccc(-c3nc(C#N)c(NCCN(C)C)o3)o2)c1	?	/	-7.2%	-5.4%	2.1%	?
CCN(CCC(=O)Nc1ccc(Br)c(C)c1)Cc1ccccc1	?	9.9%	-2.0%	?	-3.0%	-6.1%
COc1ccc2nc(-c3ccco3)c(-c3ccco3)nc2c1	7.94µM*[quencher]	?	?	4.47µM*	3.1%	?
COc1ccc(C2=C(SC)CC2=NC(C)(C)C)cc1	-9.8%	?	-2.8%	?	0.3%	1.8%
Cc1ccc([N+](=O)[O-])cc1NC(=O)c1ccc2c(c1)OCO2	-0.2%	3.9%	0.9%	-6.5%	-3.9%	0.1%
CC1(CC(=O)N/N=C/c2cc([N+](=O)[O-])c(O)cc2O)OCCO1	-9.7%	15.8µM*	-13.2%	?	4.0%	-3.6%
COC(=O)c1cc(=O)c(O)c2c(O)c(O)ccc2c1	?	8.91µM*	?	3.55µM*	-1.5%	7.94µM*
CCOc1cc(C2C3=C(CCCC3=O)NC3=C2C(=O)CCC3)ccc1OCCO	-5.6%	31.6µM*	0.3%	-11.3%	9.6%	-0.1%
CCC(=O)Nc1cc(-c2nc3ccccc3s2)c(Cl)cc1Cl	-0.2%	/	35.5µM*[quencher]	3.5%	-11.0%	-7.8%
O=C(CCOc1ccccc1)Nc1cccc([N+](=O)[O-])c1	9.3%	1.8%	3.2%	11.0%	-7.1%	1.6%
COc1ccc(/C=C(/C(=O)c2cccs2)N2C=CC=CC2=C(C#N)C#N)cc1	-29.4%	-20.8%	-0.3%	28.2µM*	-3.9%	?
C=C(C)COc1ccc(-c2[nH]ncc2-c2ccccc2)c(O)c1	17.8µM*[quencher]	-16.1%	3.1%	-15.2%	-0.8%	-4.8%
CCCn1c(CNc2ccccc2O)nc2ccccc21	?	14.1µM*	9.8%	28.2µM*	-23.8%	?

Compound activity from PubChem.
